The values below come from the supplement of paper PMC11417369.

± gives the standard deviation of the averaged measurements. Over roughly 25,000 sequences, “ln(normalized median fluorescence intensity)” has its median near 10; the highest 2% begin near 12. The list comes from a sample in which the highest values are over-represented; it also holds similar and randomly drawn sequences.

This assay concerns PfAP2-G AP2 domain (GST-tagged). Put plainly: gcPBM binding intensity (ln(normalized median fluorescence intensity)); higher = stronger DNA binding. In a few lines:
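In this array assay, P. falciparum DNA-binding domains with a GST tag, expressed in E. coli, were applied for 1 h to primer-extended double-stranded 36-bp intergenic genomic probes and negative controls on an Agilent 4 × 180k array. Bound protein was visualised with Alexa488 anti-GST antibody at 488 nm. Binding intensity is the highest Masliner-normalised natural-log median intensity across replicate spots of either probe orientation.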
With “TATAGGTAAATGGACACACACATATTTATATTTATA [CACACA_site7683]”, the “gcPBM binding intensity (ln)” value is 10.9 ± 0.58.

Regarding “GACATTAATTATTTGACACACGACTGGGTGGTGATT [CACACA_site306]”, the “gcPBM binding intensity (ln)” value worked out at 10.09 ± 0.021.

For “ATTTTATATATGTGTTGTACGGTGAACATTTTGATA [XGTACX_site6538]”, the “gcPBM binding intensity (ln)” value was determined as 10.8 ± 0.58.

Turning to “TAAAAATAGTATACAACACACGAGGGAAAATAAAGT [CACACA_site3837]”, the “gcPBM binding intensity (ln)” value came to 10.34 ± 0.099.

As for “TTATTATAAAAATGTAGTACAATACTTTTTTTTTTT [XGTACX_site732]”, the “gcPBM binding intensity (ln)” value came to 11.7 ± 0.84.

As for “TTTTTTTTTTTTGTGCGTACATACCATTTTAATAAT [XGTACX_site2760]”, the “gcPBM binding intensity (ln)” value was determined as 11.6 ± 0.92.

“TTACATTATATACATACACACCCACCCACAAAAAAA [CACACA_site8187]”: the “gcPBM binding intensity (ln)” value was found to be 10.7 ± 0.47.

Turning to “ATTTCTAGTTTAAGATGTACTTTAATAAAAATTATT [XGTACX_site4820]”, the “gcPBM binding intensity (ln)” value worked out at 11 ± 0.77.

Consider “AATAAAAGTTCACCTGTACACACATATATATATGTA [CACACA_site8500]”, for which the “gcPBM binding intensity (ln)” value is 11.3 ± 0.76.

In the case of “CACACCACCAACAAAAGTACATACATATATATATAT [XGTACX_site5781]”, the “gcPBM binding intensity (ln)” value is 11.3 ± 0.82.

Regarding “TTATAAATAAAAAATACACACATATATTTATTTATA [CACACA_site6242]”, the “gcPBM binding intensity (ln)” value is 9.77 ± 0.028.

As to “TATATATATATCAAGTGTACTTGTGTTTGTAATATT [XGTACX_site8854]”, the “gcPBM binding intensity (ln)” value came out at 11.4 ± 1.

As for “AAAAATATTAAAAGGCGTACAATACCTGTATGCAAC [XGTACX_site6069]”, the “gcPBM binding intensity (ln)” value is 11.6 ± 1.

As to “TATATATATATAAGAAGTACAGAAAATTAGAAAAAA [XGTACX_site8773]”, the “gcPBM binding intensity (ln)” value stood at 11.7 ± 1.1.

Take “CCATATGATATATATTGTACATTATATATTATTTCT [XGTACX_site1697]”: the “gcPBM binding intensity (ln)” value worked out at 10.7 ± 0.45.

“ATATAAATAAAAAAAAGTACATAATATATAAAAATA [XGTACX_site3065]”: the “gcPBM binding intensity (ln)” value was found to be 11.5 ± 1.

Take “AAAAAAAAAAAACATACACACATACATACATATATA [CACACA_site8222]”: the “gcPBM binding intensity (ln)” value amounted to 9.86 ± 0.099.

For the sequence “TATAAATATATTTATACACACATTAGTGTATACATG [CACACA_site7397]”, the “gcPBM binding intensity (ln)” value stood at 10.2 ± 0.11.

Consider “AAAAAAAAGAAAAACACACACATATATATATATAAT [CACACA_site4707]”, for which the “gcPBM binding intensity (ln)” value was determined as 9.72 ± 0.042.

As for “GGATAAAATGCTACGAGTACATAAGCATTTTTCCCT [XGTACX_site7796]”, the “gcPBM binding intensity (ln)” value came out at 11.7 ± 1.2.

As for “AAATGTAATATAAATAGTACATATTAAATAAAATTA [XGTACX_site6917]”, the “gcPBM binding intensity (ln)” value came out at 11.1 ± 0.88.

Take “GTATGTATGTATGTATGTACGTATGTATGTATATAT [XGTACX_site3369]”: the “gcPBM binding intensity (ln)” value was 11.6 ± 0.98.

In the case of “ATATATACATATATATGTACGTATATTTTTATTTCT [XGTACX_site6198]”, the “gcPBM binding intensity (ln)” value was 11.6 ± 1.1.

“TGTATGTATGTATTATTTGTTATTTTAATTTTTTTG [TGCATGCA_negctrl_site256]”: the “gcPBM binding intensity (ln)” value stood at 10.36 ± 0.085.

Take “GGGGGCTTTTATAAAAGTACAAAATGAATAAAAATT [XGTACX_site2393]”: the “gcPBM binding intensity (ln)” value was 11.4 ± 0.97.

Consider “ATTTATATATAATATACACACATATAATCCACATAT [CACACA_site699]”, for which the “gcPBM binding intensity (ln)” value turned out to be 10.15 ± 0.035.

As for “AATGAAATAAAATAAAGTACATATATGTAAAAGTAG [XGTACX_site5650]”, the “gcPBM binding intensity (ln)” value came out at 11.4 ± 0.79.

As to “TGCACAAAGTTATGCACACACCTAAAATTAATTTTT [CACACA_site7385]”, the “gcPBM binding intensity (ln)” value stood at 10.05 ± 0.071.

For the sequence “AACAATTATTGTAATGCATGCACTGAATATAGAAAG [TGCATGCA_site889]”, the “gcPBM binding intensity (ln)” value turned out to be 10.2 ± 0.18.

As to “TATAAAAATAAAAAAAGTACACATAAAAATATATAT [XGTACX_site5189]”, the “gcPBM binding intensity (ln)” value was 11.5 ± 0.78.

As to “AAATTATATATAAAATGTACATATGTAGGTAATTTT [XGTACX_site5047]”, the “gcPBM binding intensity (ln)” value worked out at 10.9 ± 0.49.

Regarding “ATATATAATATATACACACACATGTATATATAAATA [CACACA_site1968]”, the “gcPBM binding intensity (ln)” value was 9.87 ± 0.16.

Regarding “ATATACACACAAAAACGTACACATATATATATGTAT [XGTACX_site2673]”, the “gcPBM binding intensity (ln)” value amounted to 11.7 ± 0.86.

With “TCATATTCCAAGTGTACACATAAATCCCTAATAACA [CACACA_site5167]”, the “gcPBM binding intensity (ln)” value stood at 11.7 ± 0.94.

As to “TATATTAAAATTTACTGTACTTTTTTTATTTTAAAA [XGTACX_site4077]”, the “gcPBM binding intensity (ln)” value was determined as 11.6 ± 1.1.

Consider “TTCCAAAAAATTATTACACACATATGAGCACATATA [CACACA_site4543]”, for which the “gcPBM binding intensity (ln)” value worked out at 10.1 ± 0.18.

Consider “CTTTTAATTATAAAATGTACTTAAAAATAATAATAC [XGTACX_site635]”, for which the “gcPBM binding intensity (ln)” value stood at 11.1 ± 0.88.

As for “TTATTTTATAATAAAAGTACACAAAAAAAAAAAAAA [XGTACX_site7668]”, the “gcPBM binding intensity (ln)” value worked out at 11.4 ± 1.1.

In the case of “ACATAAGAACATATTTGTACGTATATAAATTAAATA [XGTACX_site6127]”, the “gcPBM binding intensity (ln)” value was found to be 11.4 ± 0.79.

With “AAAAAAAAAAAAAGTACACACATACATATAAATATA [CACACA_site8533]”, the “gcPBM binding intensity (ln)” value was determined as 11.5 ± 0.86.

Take “GCCCCCTAAAAAATTACACACGAAAAAAATGAATTT [CACACA_site9128]”: the “gcPBM binding intensity (ln)” value stood at 11.7 ± 1.2.

For “AGAAAATATACAAAACGTACTTATATATTATATCTA [XGTACX_site3104]”, the “gcPBM binding intensity (ln)” value is 10.9 ± 0.69.

On to “CGTTAAAGGGAATGTATACACACGTTTCTCTATGTT [CACACA_site1198]”, for which the “gcPBM binding intensity (ln)” value was determined as 10.2 ± 0.16.

Turning to “CGATACTTTAGGTGTACACAAATATACATGAATGAG [CACACA_site5189]”, the “gcPBM binding intensity (ln)” value was determined as 11.6 ± 0.84.
